# In PubChem BioAssay (EPA / NIEHS):
# Where “and” joins values, the source holds several entries; their conditions need not be identical. Equal entries are not always repeated. Records with an inconclusive call do not appear. A structure can be active in one record and inactive in another. Calls of active or inactive are those of the source. How the source made its calls, unless noted: active means hit-call score of the fitted dose curve at least 0.9, where 1 is the maximum; inactive means score below 0.9.
# Legend:
# [1] = CCTE_Shafer_MEA_dev_firing_rate_mean: CCTE's Neural Network Formation Assay for Mean Firing Rate, Shafer Lab (AID 2284031);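 on AC50: curve fitted for loss of firing so AC50 reflects decreased mean firing rate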
# Outline: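 Read-out: spike count/recording length, averaged over active electrodes, then AUC across days 5, 7, 9, 12. Rat cortical cultures on MEA; continuous 12-day exposure, media and treatment renewed DIV 5, 9; DMSO baseline.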
# [2] = CCTE_Shafer_MEA_dev_per_burst_spike_percent: CCTE's Neural Network Formation Assay for Percent of Spikes in a Burst, Shafer Lab (AID 2284032);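 on AC50: fitted as a decrease in burst spike percentage below DMSO baseline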
# Outline: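 Value is trapezoidal AUC over recordings on days 5, 7, 9 and 12 of the well-mean fraction of spikes falling in single-electrode bursts; rat cortical cultures exposed continuously from plating, treatment renewed DIV 5 and 9, fitted downward against DMSO.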
# [3] = CCTE_Shafer_MEA_dev_burst_rate: CCTE's Neural Network Formation Assay for Burst Rate, Shafer Lab (AID 2284042)
# Outline: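 Developmental network assay measuring how 12-day exposure of rat cortical neuron cultures alters bursting on extracellular MEA recordings. Values are AUC of well-mean burst rate across four recording days, relative to DMSO vehicle.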
# [4] = CCTE_Shafer_MEA_dev_bursting_electrodes_number: CCTE's Neural Network Formation Assay for Number of Bursting Electrodes, Shafer Lab (AID 2284043; active means hit-call score of the fitted dose curve at least 0.9, where 1 is the maximum;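 on AC50: potency is for loss of bursting electrodes relative to DMSO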)
# Outline: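 Rat cortical primary neurons, 48-well MEA, 16 electrodes/well; dosing DIV 0–12, re-dosed with full media change DIV 5, 9. Recordings DIV 5/7/9/12, AxIS adaptive spike detector; bursting electrode = ≥1 burst/2 min. AUC across days; loss of signal vs DMSO.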
# [5] = CCTE_Shafer_MEA_dev_per_burst_interspike_interval: CCTE's Neural Network Formation Assay for Burst Interspike Interval, Shafer Lab (AID 2284044);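 on AC50: potency for a decrease of within-burst interspike interval below DMSO level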
# Outline: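 Neurons from rat cortex plated onto PEI-coated MEA wells with laminin […] at 1.5 x 10^5 cells/well, then treated from day 0. Media and compound fully replaced on DIV 5 and 9. Extracellular spontaneous firing recorded four times; interspike interval per burst summarised as AUC.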
# [6] = CCTE_Shafer_MEA_dev_burst_duration_mean: CCTE's Neural Network Formation Assay for Mean Burst Duration, Shafer Lab (AID 2284045);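 on AC50: curve fitted for loss meaning shorter burst duration than DMSO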
# Outline: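 Rat cortical cultures, 1.5 x 10^5 cells/well with laminin drop; continuous dosing days 0–12, media plus treatment refreshed DIV 5, 9. AxIS adaptive spike detection; mean single-electrode burst duration, AUC over four recordings, negative direction vs DMSO.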
# [7] = CCTE_Shafer_MEA_dev_interburst_interval_mean: CCTE's Neural Network Formation Assay for Mean Interburst Interval, Shafer Lab (AID 2284046);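 further: well-mean interburst interval of bursting electrodes as AUC over four recording days; curve fitted for decrease in interburst interval relative to DMSO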
# Outline: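 Network formation assay in primary rat cortical cultures, exposed from DIV 0 to 12. Mean interburst interval per well, integrated as AUC over four recordings.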
# [8] = CCTE_Shafer_MEA_dev_inter_network_spike_interval_mean: CCTE's Neural Network Formation Assay for Mean Inter-network Spike Interval, Shafer Lab (AID 2284047)
# Outline: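 Compound was given at plating to primary rat cortical neurons and renewed with full medium changes on DIV 5 and 9. Extracellular activity was recorded on days 5, 7, 9, 12; AUC values were fitted for loss relative to DMSO control.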
# [9] = CCTE_Shafer_MEA_dev_network_spike_number: CCTE's Neural Network Formation Assay for Number of Network Spikes, Shafer Lab (AID 2284048);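 further: synchronized bursts across electrodes counted on days 5 7 9 12 and integrated as AUC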;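 on AC50: fit as a loss of signal meaning fewer network spikes than DMSO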
# Outline: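 Rat cortical primary cultures on 48-well MEA (16 electrodes/well); continuous exposure DIV 0–12, full medium and treatment exchange DIV 5, 9. Readout: network spike count, AxIS adaptive detection, recordings DIV 5/7/9/12 collapsed to AUC; loss-of-signal fit, DMSO baseline.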
# [10] = CCTE_Shafer_MEA_dev_network_spike_peak: CCTE's Neural Network Formation Assay for Mean Number of Electrodes in Network Spike, Shafer Lab (AID 2284049);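 on AC50: fitted for loss of signal meaning fewer electrodes in network spikes than DMSO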
# Outline: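 Network-spike peak electrode count from recordings on days 5, 7, 9 and 12 was combined as trapezoidal area under the curve. Rat cortical cultures were treated continuously from plating, with compound renewed at each feed (DIV 5, 9); fits versus DMSO.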
# [11] = CCTE_Shafer_MEA_dev_spike_duration_mean: CCTE's Neural Network Formation Assay for Mean Spike Duration, Shafer Lab (AID 2284051);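 further: mean network spike duration pooled as area under curve over DIV 5 to 12 recordings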;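 on AC50: potency for a decrease in mean network spike duration versus DMSO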
# Outline: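 With DMSO as baseline, loss of mean network spike duration was scored from extracellular recordings of rat cortical neurons on MEA plates. Exposure spanned plating to DIV 12; the four recording days were collapsed into one AUC value.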
# [12] = CCTE_Shafer_MEA_dev_network_spike_duration_std: CCTE's Neural Network Formation Assay for Standard Deviation of Network Spike Duration, Shafer Lab (AID 2284052);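 further: area under curve of spike duration SD across recording days 5 to 12; hits are decreases in network spike duration SD versus DMSO vehicle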
# Outline: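 Developing networks of rat cortical neurons were exposed over twelve days in vitro on 48-well MEA plates. Trapezoidal AUC of recordings (DIV 5–12) was analysed for signal loss relative to DMSO vehicle.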
# [13] = CCTE_Shafer_MEA_dev_per_network_spike_spike_number_mean: CCTE's Neural Network Formation Assay for Mean Number of Spikes in a Network Spike, Shafer Lab (AID 2284053);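 on AC50: fitted as decrease in spikes per network spike relative to DMSO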
# Outline: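 First, rat cortical cells (1.5 x 10^5/well) were seeded onto MEA wells; second, dosing began at plating and was refreshed on DIV 5 and 9; finally, network-spike spike counts across DIV 5–12 were summarized as AUC.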
# [14] = CCTE_Shafer_MEA_dev_per_network_spike_spike_percent: CCTE's Neural Network Formation Assay for Percent of Spikes in a Network Spike, Shafer Lab (AID 2284054)
# Outline: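 Read-out: percent of spikes falling in a 0.05 s window at network-spike peak, from spontaneous MEA recordings on days 5, 7, 9 and 12; trapezoidal AUC; loss of signal versus DMSO. Rat cortical cultures, compound present throughout.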
# [15] = CCTE_Shafer_MEA_dev_active_electrodes_number: CCTE's Neural Network Formation Assay for Number of Active Electrodes, Shafer Lab (AID 2284040; active means hit-call score of the fitted dose curve at least 0.9, where 1 is the maximum;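 on AC50: potency for loss of active electrodes versus DMSO so lower counts are hits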)
# Outline: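 Developing rat cortical networks on MEAs, exposed DIV 0–12. Value is the AUC of active-electrode counts (≥5 spikes/min) from days 5, 7, 9, 12, relative to DMSO.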
# [16] = CCTE_Deisenroth_AIME_384WELL_CTox_Active: Cytotoxicity Assessment (CTOX) in CCTE's 384-well Estrogen Receptor Transactivation Assay with AIME metabolic competence (metabolism positive), Deisenroth Lab (AID 2284037; active means hit-call score of the fitted dose curve at least 0.9, where 1 is the maximum;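 further: chemicals first conditioned 2 h by alginate-bound induced rat liver S9 before cells; activity means signal loss indicating cell death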)
# Outline: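 Chemicals pre-incubated 2 hours with alginate-immobilised phenobarbital/beta-naphthoflavone-induced male Sprague Dawley rat liver S9, then conditioned medium applied 24 hour to VM7Luc4E2 cells. Viability by fluorogenic protease substrate; 10-point series 0.002 - 200 uM.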
# [17] = biological target: Estrogen receptor (Homo sapiens) (UniProt P03372); assay: CCTE_Deisenroth_AIME_384WELL_LUC_Inactive: CCTE's 384-well Estrogen Receptor Transactivation Assay without AIME metabolic competence (ERTA luciferase; metabolism negative), Deisenroth Lab (AID 2284038; active means hit-call score of the fitted dose curve at least 0.9, where 1 is the maximum;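 further: VM7Luc4E2 breast cells given medium preincubated 2 h with S9-free microspheres; hits raise estrogen receptor luciferase signal so potencies reflect agonists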)
# Sequence of Estrogen receptor (Homo sapiens) (P03372 whole entry, looked up): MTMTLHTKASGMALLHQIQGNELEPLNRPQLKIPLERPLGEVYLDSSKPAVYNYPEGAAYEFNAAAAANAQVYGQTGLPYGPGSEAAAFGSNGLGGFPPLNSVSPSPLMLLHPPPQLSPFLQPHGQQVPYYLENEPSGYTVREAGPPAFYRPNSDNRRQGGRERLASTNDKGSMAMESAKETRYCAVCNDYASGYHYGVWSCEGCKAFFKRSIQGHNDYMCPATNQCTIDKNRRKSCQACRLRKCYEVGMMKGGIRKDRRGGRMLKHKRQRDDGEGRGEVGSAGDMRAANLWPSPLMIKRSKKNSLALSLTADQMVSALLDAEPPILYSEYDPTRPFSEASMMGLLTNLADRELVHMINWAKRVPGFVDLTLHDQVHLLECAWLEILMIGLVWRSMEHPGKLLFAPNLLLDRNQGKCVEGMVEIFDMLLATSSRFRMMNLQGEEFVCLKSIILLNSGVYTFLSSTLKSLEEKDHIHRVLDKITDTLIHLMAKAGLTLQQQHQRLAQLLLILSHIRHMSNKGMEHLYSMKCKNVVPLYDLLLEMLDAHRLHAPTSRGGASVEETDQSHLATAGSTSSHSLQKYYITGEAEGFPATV
# Outline: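 Metabolism-negative mode: AIME lids stamped in alginate-water, no hepatic S9. 2 h chemical incubation → medium onto VM7Luc4E2 ERTA, 24 h. Readout luciferase luminescence; gain-of-signal fit vs 17beta-estradiol. Conc. 0.002 - 200 uM.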
# [18] = CCTE_Deisenroth_AIME_384WELL_CTox_Inactive: Cytotoxicity Assessment (CTOX) in CCTE's 384-well Estrogen Receptor Transactivation Assay without AIME metabolic competence (metabolism negative), Deisenroth Lab (AID 2284039; active means hit-call score of the fitted dose curve at least 0.9, where 1 is the maximum;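 further: cell viability via live-cell protease substrate cleaved to fluorescent probe; cells exposed 24 h to medium preincubated 2 h with alginate-water beads without S9; loss of fluorescence signal means loss of viability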)
# Outline: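 Fluorescence from a live-cell protease substrate, read after 24 h in VM7Luc4E2 cells, indicated viability. Test medium came from a 2 h AIME step without hepatic S9 (alginate-water microspheres); concentrations spanned 0.002 - 200 uM, single technical replicate per run.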
# [19] = biological target: Estrogen receptor (Homo sapiens) (UniProt P03372); assay: CCTE_Deisenroth_AIME_384WELL_LUC_Shift: CCTE's 384-well Estrogen Receptor Transactivation Assay with AIME metabolic competence data shift (ERTA luciferase; difference in metabolism positive and negative), Deisenroth Lab (AID 2284041);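 further: shift is response with S9 minus without S9 so positive means metabolism raised ER signal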
# Outline: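 Chemicals (0.002–200 uM, 10 points) pre-incubated 2 h with alginate-encapsulated induced male Sprague Dawley rat liver S9 or S9-free, then medium applied 24 h to VM7Luc4E2 cells; luciferase. Endpoint is per-concentration difference, S9-positive minus negative.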
# DIO2 (gene 1734) = assay: CCTE_GLTED_hDIO2: CCTE's human Deiodinase 2 (DIO2) Inhibition Assay, Great Lakes Toxicology and Ecology Division (GLTED) Lab (AID 2284050; active means hit-call score of the fitted dose curve at least 0.9, where 1 is the maximum)
# Outline: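 Readout: absorbance from Sandell-Kolthoff detection of free iodide released by human DIO2 during a 3 h incubation with chemical. Cell-free format, n=3; activity fitted relative to DMSO negative control.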
compound,measurement,setting,value
Cc1noc(NS(=O)(=O)c2ccc(N)cc2)c1C,outcome,[1],inactive
same,outcome,[2],inactive
same,outcome,[3],inactive
same,outcome,[4],inactive
same,outcome,[5],inactive
same,AC50,[6],24.1 µM (active)
same,outcome,[7],inactive
same,outcome,[8],inactive
same,outcome,[9],inactive
same,outcome,[10],inactive
same,outcome,[11],inactive
same,outcome,[12],inactive
same,outcome,[13],inactive
same,outcome,[14],inactive
C[N+](C)(C)CCCNS(=O)(=O)C(F)(F)C(F)(F)C(F)(F)C(F)(F)C(F)(F)C(F)(F)C(F)(F)C(F)(F)F,AC50,[1],4.93 µM (active) and 2.98 µM (active)
same,AC50,[2],2.98 µM (active) and 4.47 µM (active)
same,AC50,[15],1.13 µM (active) and 1.65 µM (active)
same,outcome,[3],inactive
same,AC50,[4],1.55 µM (active) and 4.37 µM (active)
same,AC50,[5],2.98 µM (active)
same,outcome,[5],inactive
same,outcome,[6],inactive
same,AC50,[7],2.43 µM (active) and 4.96 µM (active)
same,outcome,[8],inactive
same,AC50,[9],1.43 µM (active)
same,outcome,[9],inactive
same,AC50,[10],1.11 µM (active) and 1.4 µM (active)
same,AC50,[11],2.58 µM (active)
same,outcome,[11],inactive
same,outcome,[12],inactive
same,AC50,[13],901 nM (active) and 1.36 µM (active)
same,AC50,[14],2.55 µM (active)
same,outcome,[14],inactive
C=C1C[C@H]2[C@@H]3C=C(C)C4=CC(=O)CC[C@]4(C)[C@H]3CC[C@]2(C)[C@@]1(OC(C)=O)C(C)=O,outcome,[16],inactive
same,outcome,[17],inactive
same,outcome,[18],inactive
same,outcome,[19],inactive
CC(CCC(=O)O)(c1ccc(O)cc1)c1ccc(O)cc1,outcome,[16],inactive
same,AC50,[17],71.4 µM (active)
same,outcome,[18],inactive
same,AC50,[19],20.7 µM (active)
C=C(C)C1CC=C(C)CC1 (configuration not stated),outcome,[16],inactive
same,outcome,[17],inactive
same,outcome,[18],inactive
same,outcome,[19],inactive
O=c1c(O)c(-c2ccc(O)cc2O)oc2cc(O)cc(O)c12,AC50,[16],100 µM (active)
same,AC50,[17],109 µM (active)
same,AC50,[18],146 µM (active)
same,outcome,[19],inactive
same,AC50,DIO2 (gene 1734),55.4 µM (active)
CCCCCC[C@@H](O)C/C=C\CCCCCCCC(=O)OCC(O)CO (some centres not stated),outcome,[16],inactive
same,outcome,[17],inactive
same,outcome,[18],inactive
same,outcome,[19],inactive
N#Cc1ccc(C(c2ccc(C#N)cc2)n2cncn2)cc1,outcome,[16],inactive
same,outcome,[17],inactive
same,outcome,[18],inactive
same,outcome,[19],inactive
CCCCCCCCCCCCCCCCCCOS(=O)(=O)O,outcome,[16],inactive
same,outcome,[17],inactive
same,outcome,[18],inactive
same,outcome,[19],inactive
same,AC50,DIO2 (gene 1734),40.6 µM (active)
CC(C)c1cc(C(C)C)cc(C(C)C)c1,outcome,[16],inactive
same,outcome,[17],inactive
same,outcome,[18],inactive
same,outcome,[19],inactive
Cc1c(C(=O)c2c[nH]n(C)c2=O)ccc(S(C)(=O)=O)c1C1=NOCC1,outcome,[1],inactive
same,outcome,[2],inactive
same,outcome,[15],inactive
same,outcome,[3],inactive
same,outcome,[4],inactive
same,outcome,[5],inactive
same,outcome,[6],inactive
same,outcome,[7],inactive
same,outcome,[8],inactive
same,outcome,[9],inactive
same,outcome,[10],inactive
same,outcome,[11],inactive
same,outcome,[12],inactive
same,outcome,[13],inactive
same,outcome,[14],inactive
